Results taken from PubChem BioAssay (NCATS).
Records with an inconclusive call do not appear. Entries that show only a call come without a potency. Activity calls are given as the source filed them. The call rests on the fitted dose curve; in most records, active means well fitted curve in the direction sought with a large enough effect; inconclusive means small, poorly fitted or top-dose-only effect, or another doubt; inactive means no such curve, though single readings can be large; an effect the other way counts as inactive or inconclusive.

Experiments:
[1] = qHTS of pediatric cancer cell lines to identify multiple opportunities for drug repurposing: Primary screen for U-2 OS cells (AID 1347096); further: nearly all actives have a fitted effect of over 50% in size
Procedure, shortened: (§1)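 Cells (500-1,000/well) rested 5 h, then received compounds for 48 h; metabolically active cells were measured by CellTiter-Glo luminescence. Final concentrations spanned up to 46 µM (MIPE, 11-point) or 0.59 nM-46 µM (NPC, 8-point) in primary screens, 11-point in follow-ups.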

[2] = qHTS of pediatric cancer cell lines to identify multiple opportunities for drug repurposing: Primary screen for Saos-2 cells (AID 1347097); further: nearly all actives have a fitted effect of over 40% in size; further: potency means the concentration at half of the fitted maximal effect
Procedure, shortened: (§2)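 ATP-based luminescence (CellTiter-Glo) quantifies viability after a 48-hour exposure. Compounds are dosed across 8 or 11 final concentrations; DMSO and 2.3 µM bortezomib serve as controls.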

[3] = qHTS of pediatric cancer cell lines to identify multiple opportunities for drug repurposing: Primary screen for SK-N-SH cells (AID 1347098); further: nearly all actives have a fitted effect of over 65% in size; further: potency means the concentration at half of the fitted maximal effect
Procedure, shortened: as §1

[4] = qHTS of pediatric cancer cell lines to identify multiple opportunities for drug repurposing: Primary screen for NB1643 cells (AID 1347099); further: nearly all actives have a fitted effect of over 50% in size
Procedure, shortened: as §2

[5] = qHTS of pediatric cancer cell lines to identify multiple opportunities for drug repurposing: Primary screen for LAN-5 cells (AID 1347100); further: potency means the concentration at half of the fitted maximal effect
Procedure, shortened: as §1

[6] = qHTS of pediatric cancer cell lines to identify multiple opportunities for drug repurposing: Primary screen for BT-12 cells (AID 1347101); further: nearly all actives have a fitted effect of over 25% in size; further: potency means the concentration at half of the fitted maximal effect
Procedure, shortened: as §1

[7] = qHTS of pediatric cancer cell lines to identify multiple opportunities for drug repurposing: Primary screen for Rh18 cells (AID 1347102); further: nearly all actives have a fitted effect of over 65% in size; further: potency means the concentration at half of the fitted maximal effect
Procedure, shortened: as §1

[8] = qHTS of pediatric cancer cell lines to identify multiple opportunities for drug repurposing: Primary screen for OHS-50 cells (AID 1347103); further: nearly all actives have a fitted effect of over 40% in size; further: potency means the concentration at half of the fitted maximal effect
Procedure, shortened: as §1

[9] = qHTS of pediatric cancer cell lines to identify multiple opportunities for drug repurposing: Primary screen for RD cells (AID 1347104); further: nearly all actives have a fitted effect of over 55% in size; further: potency means the concentration at half of the fitted maximal effect
Procedure, shortened: as §2

[10] = qHTS of pediatric cancer cell lines to identify multiple opportunities for drug repurposing: Primary screen for control Hh wild type fibroblast cells (AID 1347106);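 further: series mostly up to about 46 µM; a drop in luminescence marks cytotoxicity and a rise apparent proliferation; nearly all actives have a fitted effect of over 55% in size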
Procedure, shortened: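 Viability after 48 h compound treatment at 37C, 500-1,000 cells/well, read as ATP luminescence with CellTiter-Glo. Primary screens used 11-point (MIPE, 0.78 nM-46 µM) or 8-point (NPC, 0.59 nM-46 µM) final concentrations; follow-up screens used 11-point dilutions.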

[11] = qHTS of pediatric cancer cell lines to identify multiple opportunities for drug repurposing: Primary screen for Rh30 cells (AID 1347107); further: series mostly up to about 46 µM; nearly all actives have a fitted effect of over 75% in size
Procedure, shortened: as §1

[12] = qHTS of pediatric cancer cell lines to identify multiple opportunities for drug repurposing: Primary screen for Rh41 cells (AID 1347108);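 further: series mostly up to about 46 µM; luminescence drop marks cytotoxic hits; nearly all actives have a fitted effect of over 70% in size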
Procedure, shortened: as §2

[13] = qHTS of pediatric cancer cell lines to identify multiple opportunities for drug repurposing: Confirmatory screen for NB1643 cells (AID 1347109); further: nearly all actives have a fitted effect of over 45% in size; further: potency means the concentration at half of the fitted maximal effect
Procedure, shortened: as §1

[14] = qHTS of pediatric cancer cell lines to identify multiple opportunities for drug repurposing: Confirmatory screen for A673 cells (AID 1347110);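 further: cells exposed to compound for 48 h before the viability read; nearly all actives have a fitted effect of over 65% in size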; further: potency means the concentration at half of the fitted maximal effect
Procedure, shortened: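 Concentration-response curves came straight from titrations: 11 points (0.78 nM to 46 µM) for MIPE and several concentrations (0.59 nM to 46 µM) for NPC in primary, 11 points in follow-up. Readout: ATP luminescence at 48 h.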

[15] = qHTS of pediatric cancer cell lines to identify multiple opportunities for drug repurposing: Confirmatory screen for BT-12 cells (AID 1347112); further: nearly all actives have a fitted effect of over 55% in size; further: potency means the concentration at half of the fitted maximal effect
Procedure, shortened: as §1

[16] = qHTS of pediatric cancer cell lines to identify multiple opportunities for drug repurposing: Confirmatory screen for LAN-5 cells (AID 1347113); further: nearly all actives have a fitted effect of over 65% in size; further: potency means the concentration at half of the fitted maximal effect
Procedure, shortened: as §1

[17] = qHTS of pediatric cancer cell lines to identify multiple opportunities for drug repurposing: Confirmatory screen for DAOY cells (AID 1347114); further: nearly all actives have a fitted effect of over 65% in size; further: potency means the concentration at half of the fitted maximal effect
Procedure, shortened: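 Viability measured as metabolically active cells via CellTiter-Glo luminescence following 48 hours of compound exposure, 11-point dilutions in confirmatory testing. 500-1,000 cells/well plated 5 hours before dosing; controls were DMSO and 2.3 µM bortezomib.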

[18] = qHTS of pediatric cancer cell lines to identify multiple opportunities for drug repurposing: Primary screen for MG 63 (6-TG R) cells (AID 1347105); further: nearly all actives have a fitted effect of over 50% in size; further: potency means the concentration at half of the fitted maximal effect
Procedure, shortened: as §2

[19] = qHTS of pediatric cancer cell lines to identify multiple opportunities for drug repurposing: Confirmatory screen for SK-N-MC cells (AID 1347111);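 further: potency means the concentration at half of the fitted maximal effect; cells exposed to compound for 48 h before the readout; nearly all actives have a fitted effect of over 70% in size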
Procedure, shortened: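 Seed 500-1,000 cells/well; rest 5 h at 37 degrees C. Pin-transfer compounds, 11-point titration. Incubate 48 h. Add CellTiter-Glo, 15 min RT, read luminescence.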

| Structure (SMILES) | Potency [1] | Potency [2] | Potency [3] | Potency [4] | Potency [5] | Potency [6] | Potency [7] | Potency [8] | Potency [9] | Potency [10] | Potency [11] | Potency [12] | Potency [13] | Potency [14] | Potency [15] | Potency [16] | Potency [17] | Potency [18] | Potency [19] |
| --- | --- | --- | --- | --- | --- | --- | --- | --- | --- | --- | --- | --- | --- | --- | --- | --- | --- | --- | --- |
| CN(C)CCN(Cc1ccsc1)c1ccccn1 | inactive | inactive | inactive | inactive | 0.001 µM (active) | inactive | inactive | inactive | inactive | inactive | inactive | inactive | inactive | inactive | inactive | inactive | inactive |  |  |
| CO/N=C(/C(=O)N[C@@H]1C(=O)N2C(C(=O)O)=C(Cn3nnc(C)n3)CS[C@H]12)c1csc(N)n1 | inactive | inactive | inactive | inactive |  | inactive |  |  | inactive | inactive |  | inactive |  |  |  |  |  | inactive |  |
| CCOC(=O)O[C@]1(C(=O)OCCl)CC[C@H]2[C@@H]3CCC4=CC(=O)C=C[C@]4(C)[C@H]3[C@@H](O)C[C@@]21C | inactive |  | inactive | inactive | inactive | inactive | inactive | inactive |  | inactive | inactive | inactive | inactive | inactive | inactive | inactive | inactive | inactive |  |
| CCC(=O)O[C@H]1[C@H](O[C@@H]2[C@@H](C)[C@H](O[C@H]3C[C@@](C)(OC)[C@@H](O)[C@H](C)O3)[C@@H](C)C(=O)O[C@H](CC)[C@@](C)(O)[C@H](O)[C@@H](C)C(=O)[C@H](C)C[C@@]2(C)O)O[C@H](C)C[C@@H]1N(C)C | inactive | inactive | inactive | inactive | inactive | inactive | inactive | inactive | inactive | inactive | inactive | inactive |  |  |  |  |  | inactive |  |
| O=C1CC[C@H](C(=O)N2CCCCC2)N1 | inactive | inactive | inactive | inactive | inactive |  | inactive | inactive | inactive | inactive |  | inactive |  |  |  |  |  | inactive |  |
| O=C1CC2(CCCC2)CC(=O)N1CCNCC1COc2ccccc2O1 (centres undefined) | inactive | inactive | inactive | inactive | inactive | inactive | inactive | inactive | inactive | inactive | inactive | inactive |  |  |  |  |  |  |  |
| COc1cc(S(N)(=O)=O)cc(C(=O)O)c1OC | inactive | inactive | inactive | inactive | inactive | inactive | inactive | inactive | inactive | inactive | inactive | inactive |  |  |  |  |  | inactive |  |
| CCN1C(=O)c2ccccc2C1Nc1ccc(OCCN2CCCCC2)cc1 (centres undefined) | inactive | inactive | inactive | inactive | inactive | inactive | inactive | inactive |  | inactive | inactive | inactive |  |  |  |  |  |  |  |
| CN(C)C(=O)CNC(=O)Cc1ccccc1 | inactive |  | inactive | inactive | inactive | inactive | inactive |  | inactive |  | inactive | inactive |  |  |  |  |  |  |  |
| C[C@H](CN1CCCC1)C(=O)c1ccc(C(F)(F)F)cc1 | inactive | inactive | inactive | inactive |  | inactive | inactive | inactive | inactive |  | inactive | inactive |  |  |  |  |  | inactive |  |
| COC(=O)c1c(Cl)c(Cl)c(C(=O)OC)c(Cl)c1Cl | inactive | inactive | inactive | inactive | inactive | inactive |  | inactive |  | inactive | inactive |  |  |  |  |  |  |  |  |
| CCCc1ccc(OCC(=O)N2CCN(C(=O)COc3ccc(CCC)cc3OC)CC2)c(OC)c1 | inactive | inactive | inactive | inactive |  | inactive | inactive | inactive | inactive | inactive | inactive | inactive |  |  |  |  |  | inactive |  |
| O=C(OCC1(COC(=O)c2cccnc2)CCCC(COC(=O)c2cccnc2)(COC(=O)c2cccnc2)C1O)c1cccnc1 | inactive | inactive | inactive | inactive | inactive | inactive | inactive | inactive | inactive | inactive | inactive | inactive |  |  |  |  |  | inactive |  |
| O=C(CS(=O)Cc1ccco1)NC/C=C\COc1cc(CN2CCCCC2)ccn1 (centres undefined) | inactive | inactive | inactive | inactive | inactive | inactive | inactive | inactive | inactive | inactive | inactive | inactive |  |  |  |  |  |  |  |
| Oc1ccc(CCNCCCCCCNCCc2ccccc2)cc1O | inactive |  |  | inactive |  |  |  |  |  | inactive | inactive |  |  |  |  |  |  | inactive |  |
| CCCCCCOC(=O)NC(=N)c1ccc(NCc2nc3cc(C(=O)N(CCC(=O)OCC)c4ccccn4)ccc3n2C)cc1 | inactive |  |  | inactive |  |  | inactive |  |  |  | inactive |  |  |  |  |  |  | inactive |  |
| CC(NCCC(c1ccccc1)c1ccccc1)c1ccccc1 (centres undefined) |  | 26.6 µM (active) | 27.3 µM (active) |  | 23.7 µM (active) | 27.6 µM (active) |  | 17.4 µM (active) |  | inactive |  |  |  |  |  |  |  |  |  |
| COc1ccc(/C(C)=C/C(=O)O)c(OC)c1 |  | inactive | inactive | inactive | inactive | inactive | inactive | inactive | inactive | inactive | inactive | inactive |  |  |  |  |  | inactive |  |
| OCCc1ccccc1 |  | inactive |  | inactive | inactive | inactive |  | inactive | inactive | inactive | inactive |  |  |  |  |  |  | inactive |  |
| COc1ccc([C@@H]2Sc3ccccc3NC(=O)[C@@H]2O)cc1 | inactive |  |  | inactive |  |  | inactive |  |  | inactive | inactive | inactive |  |  |  |  |  |  |  |
| CCOC(=O)C1=C(C)NC(C)=C(C(=O)OCC)C1c1ccccc1/C=C/C(=O)OC(C)(C)C |  |  | 27.3 µM (active) |  |  |  |  | 15.5 µM (active) |  | inactive | inactive |  |  |  |  |  |  | 26.6 µM (active) |  |
| Cc1cc(OCCOCC[N+](C)(C)Cc2ccccc2)ccc1C(C)(C)CC(C)(C)C |  | 13.3 µM (active) | 34.4 µM (active) | inactive | 21.1 µM (active) | 6.17 µM (active) | 10.6 µM (active) | 4.37 µM (active) | 18.8 µM (active) | inactive |  |  | 8.27 µM (active) | 1.04 µM (active) | 13.1 µM (active) | 9.27 µM (active) | 11.7 µM (active) |  | 2.61 µM (active) |
| N#C/C(=C1/SC[C@@H](c2ccc(Cl)cc2Cl)S1)n1ccnc1 | inactive |  |  |  |  |  | inactive |  |  | inactive | inactive |  |  |  |  |  |  | inactive |  |
| CCOC(=O)c1ccc(O)c(O)c1 | inactive |  | inactive | inactive |  |  | inactive |  | inactive | inactive | inactive | inactive |  |  |  |  |  | inactive |  |
| COC(=O)[C@H]1[C@H]2C[C@@H]3c4[nH]c5cc(OC)ccc5c4CCN3C[C@H]2C[C@@H](OC(=O)/C=C/c2ccc(O)c(OC)c2)[C@@H]1OC |  | 16.8 µM (active) | 21.7 µM (active) |  | 21.1 µM (active) |  |  | 34.7 µM (active) |  |  |  |  |  |  |  |  |  |  |  |
